Spn DPM-DC inh = blocks S. pneumoniae diphosphomevalonate decarboxylase | purified DPM-DC, PK/LDH coupled NADH fluorescence | AID 556 | actives 0.49% (n = 65,000) | calls only at 10 µM;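 active = the 320 compounds with the highest percent inhibition in the single-dose primary screen, excluding strongly autofluorescent ones, cut at about 32% in these data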;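 also: kinetic rate of NADH fluorescence loss reporting ADP formed by the decarboxylase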
Spn PMK inh = blocks S. pneumoniae phosphomevalonate kinase | purified PMK, PK/LDH-coupled NADH absorbance 340 nm | inhibition, % at 10 µM | actives 0.49% (n = 65,000) | AID 539;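 active = top-ranked compounds by inhibition in the single 10 µM screen, taking a fixed number of the strongest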;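 also: 0% = full reaction with DMSO carrier and 100% = background rate without enzyme reaction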
Fluor 339 460 = intrinsic fluorescence of library compounds, ex339/em460 – biochemical, MLSMR library, data from DPM-DC assay, artefact control, profiling panel; compound autofluorescence, ex339/em460 nm, NADH buffer; hits give high values; 1 = no-compound wells, NADH background; fluorescence fold increase at 10 µM; actives 5.5% (n = 65,000); AID 709;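 active = at 10 µM, mean starting fluorescence two-fold or more over control wells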;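 also: signal is the first read of a kinetic run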
NADH coupling = inhibitors of enzymes used to reach an NAD/NADH endpoint | coupled PK/LDH NADH assays, four targets | IC50, µM (top dose mostly 10 µM), inactives show at the highest dose inhibition | actives 0.02% (n = 65,000);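 active = single-dose screening hits from any of four coupled enzyme assays that gave an IC50 when retested across doses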;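 also: the DPM-DC format reads NADH fluorescence rather than 340 nm absorbance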
MK inhibit = S. pneumoniae mevalonate kinase inhibition | purified MK, PK/LDH-coupled NADH absorbance 340 nm | inhibition, % at 10 µM | actives 0.48% (n = 65,000) | AID 555;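 active = ranked among the strongest by inhibition in the single 10 µM screen, a fixed top-ranked set picked for dose follow-up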
A340 absorber = compound absorbs light at 340 nm. compound absorbance at 340 nm, fold over control. fold change at 10 µM. 65,000 tested, under 10 active. AID 708;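 active = at 10 µM dose, initial 340 nm absorbance at least 2 fold that of control wells; inactive = change under 2 fold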;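 also: initial absorbance extrapolated from kinetic A340 decline of NADH oxidation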
* marks the source's active call; other numbers are inactive results; i = inactive; nt = no result given; + = active, no number; [ ] = remark or other dose. Most compounds without a hit are left out; they make up all but 6.5% or so of the library.

SMILES	Spn DPM-DC inh	Spn PMK inh	Fluor 339 460	NADH coupling	MK inhibit	A340 absorber
COC(=O)c1[nH]c2ccc(C)cc2c1NC(=O)CN1CCCC(C)(C)C1	i	9	1.8	5%	11	1
CSc1nc(NC(C)(C)C)nc(Oc2ccc(=O)[nH]n2)n1	i	9	1	2%	6	0.98
O=C(c1ccc(CNc2c(N3CCCC3)c(=O)c2=O)cc1)N1CCc2ccccc2C1	i	2	1	3%	6	1
CC(C)CCNC(=O)c1cnn2c(C(F)(F)F)cc(-c3ccco3)nc12	i	14	3*	12%	2	1.1
O=C(Nc1ccc2nn(-c3ccccc3)nc2c1)c1ccc(Br)o1	+	18	1.8	9%	6	1
COc1cccc(OC)c1OCCCc1c(C)n[nH]c1C	i	14	1	5%	0	0.99
COc1ccc(-c2cc(C(=O)Nc3cnn(Cc4ccccc4C)c3)no2)cc1OC	i	23	2.4*	12%	0	1
O=C(COC(=O)C1COc2ccccc2O1)Nc1ccc2c(c1)CCC2 (stereo not drawn)	i	16	0.98	9%	8	1
COc1cccc(N2CC(O)=C(c3nc4ccccc4c(=O)[nH]3)C2=N)c1	nt	21	2.1*	12%	3	1.1
CCCN(CCC)CCCNC(=O)c1cc2cc3ccc(OC)cc3nc2o1	nt	7	5.1*	4%	1	1.1
COc1cc2cc(C(=O)Nc3ccccc3)c(N)nc2cc1OC	nt	0	2.3*	5%	10	1.1
Cc1cc(=O)[nH]c2c(C)c(Cl)ccc12	i	9	1.1	7%	6	1
Cc1ccc(C2NC(=O)NC3=C2CCc2ccccc23)cc1 (stereo not drawn)	i	12	2.6*	8%	9	1
Cc1cn2nc(N)c3ccccc3c2n1	nt	13	5*	8%	2	1
CN1c2cccc3cccc(c23)N(C)C1(C)C	nt	18	3.7*	9%	0	1.1
N#Cc1nc(-c2ccco2)oc1NCc1cccnc1	i	20	2.1*	19%	16	1
Cc1occc1-c1nnc2sc(-c3ccc(-c4ccc(Cl)cc4)o3)nn12	nt	10	2.1*	7%	3	1
N#Cc1nc(COc2ccc(-c3ccccc3)cc2)oc1NCCCN1CCOCC1	i	0	1.1	2%	7	1
Clc1ccc2c(c1)[C@H]1OCC[C@H]1[C@@H](c1ccco1)N2	+[fluoresces]	8	2.3*	5%	13	1
CCOc1ccc(-c2nc(C#N)c(NCc3ccc4c(c3)OCO4)o2)cc1	i	5	1.8	5%	12	1
C/C=C/CSc1nc2c(c(=O)[nH]c(=O)n2C)n1Cc1ccc(C)cc1	i	0	1	2%	6	0.99
OCc1nn2c(c1Br)NC(c1ccccc1)CC2C(F)(F)F (stereo not drawn)	i	11	1	6%	4	1
COc1ccc2nc(NCc3ccccc3)[nH]c2c1	i	10	1.1	6%	9	1
COc1ccc2[nH]cc(C(=O)CN3CCC(C)CC3)c2c1	i	0	1.1	3%	8	1
CCOC(=O)CNc1c(-c2ccc(O)cc2)nc2ccc(Cl)cn12	i	5	1.8	7%	6	1.1
SMILES	Spn DPM-DC inh	Spn PMK inh	Fluor 339 460	NADH coupling	MK inhibit	A340 absorber
Cc1cc(N2CCN(C3CCCC3)CC2)n2nc(C)c(-c3ccccc3)c2n1	+	13	0.79	21%	9	1
CCOc1cc(S(=O)(=O)NCc2ccco2)c(OCC)cc1-n1cnnn1	nt	13	3.2*	10%	7	1
CCOC(=O)c1sc(C)c(C(N)=O)c1NC1=NCCCCC1	i	8	2*	11%	7	1.1
CC(C)(C)S(=O)(=O)c1ccc2nc3c(n2c1)CCCC3	nt	14	3.9*	15%	15	1
Cc1c(OCc2nn[nH]n2)ccc2c3c(c(=O)oc12)CCC(C)C3 (stereo not drawn)	nt	2	3.8*	1%	0	1.1
Cc1cc2c(cc1C)NC(c1cccnc1)C1=C(CC(C)(C)CC1=O)N2 (stereo not drawn)	i	10	0.96	10%	11	1.3
CCc1c(C)c2ccc(O)c(CN(C)C)c2oc1=O	nt	0	2.3*	6%	12	1.2
c1coc(CNc2ncnc3sc4c(c23)CCCCC4)c1	i	16	1	7%	4	1
COc1ccc(-c2nc3ccccc3c(=O)n2CCCN2CCOCC2)cc1	i	8	1.1	4%	4	1
COc1ccc(S(=O)(=O)NCC(=O)N(CC(=O)NCC2CCCO2)c2c(C)cccc2C)cc1 (stereo not drawn)	i	13	1.1	8%	10	1
COc1cccc(OCCCCN2CCCCC2)c1	i	0	1.1	19%	55*	1
COc1ccc(C2C=C(c3ccc(Br)cc3)Nc3nc(N4C(=O)CCC4=O)nn32)cc1 (stereo not drawn)	nt	8	3.9*	6%	3	1.1
Cc1cc(C)n2nc(NCc3ccccc3)nc2n1	nt	7	3.6*	6%	4	1.1
Cc1cnn(Cc2ccccc2)c1N	i	12	1	4%	0	0.99
O=C(COc1ccc(S(=O)(=O)NC2CCCCC2)cc1)Nc1ccc2c(c1)OCCO2	i	14	1	9%	13	1.1
CC(=O)C1=C(C)NC(SCC(=O)c2ccccc2)=C(C#N)C1CC(C)C (stereo not drawn)	i	16	1.1	9%	12	1.1
CCn1nnc(NC(=O)c2cccnc2)n1	i	9	1.1	6%	9	0.98
CCCOC(=O)CCc1n[nH]c(=O)[nH]c1=O	i	2	1.1	2%	5	0.98
CC(=O)N1CCC2(CC1)CC(=O)c1cc(OCC(=O)NCc3ccco3)ccc1O2	nt	12	3.4*	6%	0	1
CCOC(=O)Cc1c(C)c2c(C)nn(-c3ccccc3)c2oc1=O	i	0	2.3*	6%	0	1.1
CC(C)Cn1cc(C(=O)N2CCN(c3ccccn3)CC2)c2c3ccccc3n(C)c2c1=O	i	7	2.1*	5%	9	1
COc1ccc2[nH]c(=O)c(CN(CCN(C)C)C(=O)NCc3ccccc3)cc2c1	i	14	3.8*	14%	8	1
COC(=O)c1cc2c(=O)n3ccccc3nc2n(Cc2cccnc2)c1=N	nt	2	3.7*	4%	6	1.1

Screening data deposited in PubChem by SRMLSC.
